Experimental data published in PubChem BioAssay (NCI).
This is part of a sample that, as a whole, favours compounds with a hit. Of some 83,000 tested, about 20% had one in any assay.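 The endpoint reported here, percent growth, reads 100 for growth as untreated, 0 for no net growth and -100 for all cells dead.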 The source made the active and inactive calls. How the source made its calls: active means growth percent below 10; inactive means the rest.

How the values were obtained:
Assay in all cases: NCI-60 one-dose screen, 48 h (100 = growth as untreated, 0 = no growth, -100 = all killed)
Details in all cases: 10 µM unless noted
NCI-H23 lung = system: NCI-H23 lung
NCI-H226 lung = system: NCI-H226 lung
NCI-H322M lung = system: NCI-H322M lung
HOP-62 NSCLC = system: HOP-62 NSCLC
NCI-H460 lung = system: NCI-H460 lung
HOP-92 NSCLC = system: HOP-92 NSCLC
NCI-H522 lung = system: NCI-H522 lung
A549/ATCC NSCLC = system: A549/ATCC NSCLC
786-0 renal = system: 786-0 renal
COLO 205 colon = system: COLO 205 colon
DU-145 prostate = system: DU-145 prostate
K-562 leukemia = system: K-562 leukemia
MALME-3M melanoma = system: MALME-3M melanoma
MDA-MB-231 breast = system: MDA-MB-231 breast
RXF 393 renal = system: RXF 393 renal
SF-268 CNS = system: SF-268 CNS
SF-295 CNS = system: SF-295 CNS
SF-539 CNS = system: SF-539 CNS
UACC-257 melanoma = system: UACC-257 melanoma
M14 melanoma = system: M14 melanoma

Measured: growth

C=C(C)[C@@H]1CC[C@]2(CN)CC[C@]3(C)[C@H](CC[C@@H]4[C@@](C)(CCCN)[C@H](C(=C)C)CC[C@]43C)[C@@H]12
inactive: NCI-H23 lung 91.1% | NCI-H226 lung 90.6% | NCI-H322M lung 90.2% | HOP-62 NSCLC 90.6% | NCI-H460 lung 94.7% | HOP-92 NSCLC 67.4% | NCI-H522 lung 94% | A549/ATCC NSCLC 82.7% | 786-0 renal 81.8% | COLO 205 colon 34.5% | DU-145 prostate 94.8% | MALME-3M melanoma 80.2% | MDA-MB-231 breast 92.8% | RXF 393 renal 79% | SF-268 CNS 79.9% | SF-295 CNS 101% | SF-539 CNS 90.4% | UACC-257 melanoma 99.7% | M14 melanoma 75.2%
active: K-562 leukemia 1.94%

COc1ccc(C(=O)c2ccc(C)cc2)c(OC)c1OC
inactive: NCI-H23 lung 82.9% | NCI-H226 lung 90.1% | NCI-H322M lung 111% | HOP-62 NSCLC 78.5% | NCI-H460 lung 87.1% | HOP-92 NSCLC 85.6% | NCI-H522 lung 81.8% | A549/ATCC NSCLC 78.3% | 786-0 renal 107% | COLO 205 colon 70.8% | DU-145 prostate 89.8% | K-562 leukemia 40% | MALME-3M melanoma 92.5% | MDA-MB-231 breast 75.9% | RXF 393 renal 86.1% | SF-268 CNS 85.9% | SF-295 CNS 74.5% | SF-539 CNS 77% | UACC-257 melanoma 82.9% | M14 melanoma 61.3%

C=COCCCCCCCCCCCCCCCCCC
inactive: NCI-H23 lung 101% | NCI-H226 lung 104% | NCI-H322M lung 137% | HOP-62 NSCLC 108% | NCI-H460 lung 107% | HOP-92 NSCLC 75.6% | NCI-H522 lung 97.5% | A549/ATCC NSCLC 79.5% | 786-0 renal 102% | COLO 205 colon 104% | DU-145 prostate 106% | K-562 leukemia 119% | MALME-3M melanoma 109% | MDA-MB-231 breast 90.4% | RXF 393 renal 119% | SF-268 CNS 101% | SF-295 CNS 118% | SF-539 CNS 96.4% | UACC-257 melanoma 92.2% | M14 melanoma 113%

C#Cc1cccc(NC(=O)C2CCCN(C(=O)CCl)C2)c1 (stereo not given)
inactive: NCI-H322M lung 111% [8.25 µM] | HOP-62 NSCLC 87.8% [8.25 µM] | NCI-H460 lung 97.5% [8.25 µM] | HOP-92 NSCLC 98.3% [8.25 µM] | A549/ATCC NSCLC 86.1% [8.25 µM] | 786-0 renal 89.5% [8.25 µM] | COLO 205 colon 27.2% [8.25 µM] | DU-145 prostate 102% [8.25 µM] | K-562 leukemia 20.2% [8.25 µM] | MDA-MB-231 breast 81.5% [8.25 µM] | RXF 393 renal 67% [8.25 µM] | SF-268 CNS 78.3% [8.25 µM] | SF-295 CNS 85.4% [8.25 µM] | SF-539 CNS 79.9% [8.25 µM] | UACC-257 melanoma 79.7% [8.25 µM] | M14 melanoma 20.6% [8.25 µM]
active: NCI-H23 lung -27% [8.25 µM] | NCI-H226 lung 1.82% [8.25 µM] | NCI-H522 lung -53.6% [8.25 µM] | MALME-3M melanoma 3.83% [8.25 µM]

CN(C)c1ccc(-c2ccc(-c3ccc(C(=N)N)c(F)c3)s2)cc1
inactive: MALME-3M melanoma 71.3% | UACC-257 melanoma 111% | M14 melanoma 97.5%
active: NCI-H23 lung -67.1% | NCI-H226 lung -60.1% | NCI-H322M lung 0.0772% | HOP-62 NSCLC -75.2% | NCI-H460 lung -77.5% | HOP-92 NSCLC -79.4% | NCI-H522 lung -61.4% | A549/ATCC NSCLC -83.2% | 786-0 renal -93.7% | COLO 205 colon -74.7% | DU-145 prostate -93.7% | K-562 leukemia -34.3% | MDA-MB-231 breast -78.4% | RXF 393 renal -83.2% | SF-268 CNS -56.9% | SF-295 CNS -88.1% | SF-539 CNS -93%

Cc1cccc(C)c1NC(=O)CSC(=S)N1CCCCC1
inactive: NCI-H23 lung 88.7% | NCI-H226 lung 109% | NCI-H322M lung 82.7% | HOP-62 NSCLC 107% | NCI-H460 lung 106% | HOP-92 NSCLC 107% | NCI-H522 lung 92% | A549/ATCC NSCLC 101% | 786-0 renal 92.6% | COLO 205 colon 109% | DU-145 prostate 108% | K-562 leukemia 87.5% | MALME-3M melanoma 88.4% | MDA-MB-231 breast 119% | RXF 393 renal 111% | SF-268 CNS 96% | SF-295 CNS 101% | SF-539 CNS 99.5% | UACC-257 melanoma 102% | M14 melanoma 102%

O=C(/C(=C(\C(=O)c1ccccc1)c1ccccc1)c1ccccc1)c1ccccc1
inactive: NCI-H23 lung 42% | NCI-H226 lung 63.9% | NCI-H322M lung 76% | HOP-62 NSCLC 80.3% | NCI-H460 lung 25.1% | HOP-92 NSCLC 37.8% | NCI-H522 lung 43.3% | A549/ATCC NSCLC 28.9% | 786-0 renal 69.9% | COLO 205 colon 53.2% | DU-145 prostate 80.1% | K-562 leukemia 14.1% | MALME-3M melanoma 77.2% | MDA-MB-231 breast 66.7% | RXF 393 renal 69.5% | SF-268 CNS 56.2% | SF-295 CNS 54.7% | SF-539 CNS 82.1% | UACC-257 melanoma 68.8% | M14 melanoma 66.3%

C=C1C(=O)O[C@H]2[C@H]1CC/C(COC(=O)NCc1c[nH]c3ccccc13)=C\CC[C@@]1(C)O[C@@H]21
inactive: NCI-H23 lung 68.3% | NCI-H226 lung 88.8% | NCI-H322M lung 84.5% | HOP-62 NSCLC 65.2% | NCI-H460 lung 74.7% | HOP-92 NSCLC 107% | A549/ATCC NSCLC 82.5% | 786-0 renal 44.6% | DU-145 prostate 29.2% | K-562 leukemia 12.7% | MALME-3M melanoma 52.7% | MDA-MB-231 breast 42% | RXF 393 renal 17.5% | SF-268 CNS 70.8% | SF-295 CNS 94.6% | UACC-257 melanoma 75.2% | M14 melanoma 48.7%
active: NCI-H522 lung -35.2% | COLO 205 colon -20.4% | SF-539 CNS 7.38%

O=C1C(=O)N(CCCCn2cc(-c3ccccc3)nn2)c2ccccc21
inactive: NCI-H23 lung 101% | NCI-H226 lung 106% | NCI-H322M lung 103% | HOP-62 NSCLC 106% | NCI-H460 lung 99.9% | HOP-92 NSCLC 101% | NCI-H522 lung 100% | A549/ATCC NSCLC 108% | 786-0 renal 102% | COLO 205 colon 112% | DU-145 prostate 105% | K-562 leukemia 109% | MALME-3M melanoma 92.9% | MDA-MB-231 breast 102% | RXF 393 renal 114% | SF-268 CNS 101% | SF-295 CNS 102% | SF-539 CNS 93.9% | UACC-257 melanoma 100% | M14 melanoma 96.1%

N=c1c(S(=O)(=O)c2ccccc2)cc2c(=O)n3ccccc3nc2n1C1CCCC1
inactive: NCI-H23 lung 95.8% | NCI-H226 lung 91.9% | NCI-H322M lung 74.9% | HOP-62 NSCLC 79% | NCI-H460 lung 105% | HOP-92 NSCLC 39.4% | NCI-H522 lung 92% | A549/ATCC NSCLC 80.2% | 786-0 renal 80.8% | COLO 205 colon 113% | DU-145 prostate 93.2% | K-562 leukemia 76.6% | MALME-3M melanoma 108% | MDA-MB-231 breast 64% | RXF 393 renal 86% | SF-268 CNS 83.5% | SF-295 CNS 91.2% | SF-539 CNS 83.7% | UACC-257 melanoma 111% | M14 melanoma 110%

N#CC1=C(N)Oc2ccc3ccccc3c2C1c1ccccc1Cl (stereo not given)
inactive: NCI-H23 lung 61.6% | NCI-H226 lung 70.8% | NCI-H322M lung 74.9% | HOP-62 NSCLC 38.7% | NCI-H460 lung 20.4% | HOP-92 NSCLC 69.1% | NCI-H522 lung 34.4% | A549/ATCC NSCLC 53% | 786-0 renal 42.4% | COLO 205 colon 39.3% | DU-145 prostate 73.3% | K-562 leukemia 13.2% | MALME-3M melanoma 46.2% | MDA-MB-231 breast 51.3% | RXF 393 renal 58.7% | SF-268 CNS 57.7% | SF-295 CNS 11.7% | SF-539 CNS 35% | UACC-257 melanoma 66.7% | M14 melanoma 13.4%

N#C/C(=C\c1ccc(-c2ccc(Br)cc2)o1)c1nc(-c2cccs2)cs1
inactive: NCI-H23 lung 91.3% | NCI-H226 lung 102% | NCI-H322M lung 97.8% | HOP-62 NSCLC 107% | NCI-H460 lung 103% | HOP-92 NSCLC 91% | NCI-H522 lung 94.4% | A549/ATCC NSCLC 109% | 786-0 renal 100% | COLO 205 colon 125% | DU-145 prostate 100% | K-562 leukemia 97% | MALME-3M melanoma 101% | MDA-MB-231 breast 89.3% | RXF 393 renal 107% | SF-268 CNS 102% | SF-295 CNS 100% | SF-539 CNS 93.8% | UACC-257 melanoma 102% | M14 melanoma 95.8%

Cc1cccc(C)c1NCc1nc(-c2ccccc2)n[nH]1
inactive: NCI-H23 lung 97.9% | NCI-H226 lung 112% | NCI-H322M lung 95.4% | HOP-62 NSCLC 100% | NCI-H460 lung 107% | HOP-92 NSCLC 101% | NCI-H522 lung 94.5% | A549/ATCC NSCLC 101% | 786-0 renal 95.6% | COLO 205 colon 106% | DU-145 prostate 106% | K-562 leukemia 100% | MALME-3M melanoma 98.6% | MDA-MB-231 breast 103% | RXF 393 renal 121% | SF-268 CNS 101% | SF-295 CNS 98.1% | SF-539 CNS 93.2% | UACC-257 melanoma 100% | M14 melanoma 97.9%

Cc1cc(N(CCNc2ccnc3cc(Cl)ccc23)Cc2ccco2)nc(Cl)n1
inactive: NCI-H23 lung 14.2% | NCI-H322M lung 12.6% | DU-145 prostate 19.6% | SF-268 CNS 30.9%
active: NCI-H226 lung -62.3% | HOP-62 NSCLC -48.2% | NCI-H460 lung -59.8% | HOP-92 NSCLC -76.9% | NCI-H522 lung -8.16% | A549/ATCC NSCLC -55.8% | 786-0 renal -92.8% | COLO 205 colon -53.5% | K-562 leukemia -54.5% | MALME-3M melanoma -64.6% | MDA-MB-231 breast -75.4% | RXF 393 renal -79.8% | SF-295 CNS -75% | SF-539 CNS -80.8% | UACC-257 melanoma -29.2% | M14 melanoma -64.9%
